The results in this text go back to PubChem BioAssay (NCATS).

SMILES strings stand for the structures. Values joined by “and” are separate entries in the source; they are usually repeats but may differ in a detail not shown here. Equal entries are not always repeated. Inconclusive results are not listed. Active and inactive are the calls of the source. Unless noted, calls follow the shape of the full dose curve.

Assay [1] addresses Peroxisome proliferator-activated receptor gamma (Homo sapiens) (UniProt P37231). Description: qHTS assay for small molecule agonists of peroxisome proliferator-activated receptor gamma signaling (AID 588536; active = well fitted curve in the direction sought with a large enough effect in the signal ratio, with a control signal flat, not every such curve was filed as active; the % refers to the signal ratio). The note with it: HEK293 PPARg-UAS-bla, beta-lactamase ratio, 16 h, percent of rosiglitazone response, DMSO as zero; series mostly up to 76.7 µM. In short, it runs like this: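 Beta-lactamase reporter read-out: CCF4 fluorescence (ex 405, em 460/530 nm) after 2 h at RT. HEK293 GeneBLAzer cells were treated for 16 h at 37 C. Hill fits gave EC50 and efficacy versus 2 uM rosiglitazone (100%) and DMSO (0%).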

Assay [2] shares this target. Description: qHTS assay for small molecule antagonists of peroxisome proliferator-activated receptor gamma signaling (AID 588537; active = well fitted inhibition curve with a large enough effect in the signal ratio, with a control signal flat, not every such curve was filed as active; the % refers to the signal ratio;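 also: reporter cells co-stimulated with 50 nM rosiglitazone agonist during compound treatment; % of control where 0% means no effect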). The note with it: HEK293 PPARg-UAS-bla, beta-lactamase ratio, antagonist mode; series mostly up to 76.8 µM. In short, it runs like this: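 Cell-based beta-lactamase assay; GW9662 served as the antagonist control. Stimulation used rosiglitazone, final 50 nM, 16 h, 37 C.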

Assay [3] has as its target Vitamin D3 receptor (Homo sapiens) (UniProt P11473). Description: qHTS assay for small molecule antagonists of vitamin D receptor signaling (AID 588541).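 Also: receptor activated by calcitriol during compound treatment; % is scaled to controls: 0 for no effect and ±100 for the full control effect.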 The note with it: HEK293T VDR-UAS-bla, beta-lactamase ratio, antagonist mode; series mostly up to 76.7 µM. In short, it runs like this:
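Antagonist-mode beta-lactamase reporter assay: HEK293T VDR-UAS-bla cells were exposed to titrated compound alongside 1-alpha,25-dihydroxyvitamin D3 at 3 nM final for 16 h. Values were normalized to the 50 nM agonist control and DMSO basal, with IC50 and efficacy from Hill equation fits.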

Assay [4] shares this target. Description: qHTS assay for small molecule agonists of vitamin D receptor signaling (AID 588543).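 Also: 0% = DMSO basal and 100% = reference agonist control.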 The following applies: HEK293T VDR-UAS-bla, beta-lactamase ratio, 16 h; series mostly up to 76.8 µM. The method, boiled down:
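VDR-UAS-bla HEK293T cells, 2000/well, 2% charcoal-stripped FBS; compound titration 16 h at 37 C; CCF4 beta-lactamase ratio read. Normalized to 50 nM 1-alpha,25-dihydroxyvitamin D3 (100%) and DMSO; Hill fit gives EC50, efficacy.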

Assay [5] in a line: qHTS assay for small molecule agonists of retinoid X receptor alpha signaling (AID 588544).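 As to activation: 0% = DMSO basal wells and 100% = reference agonist.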 The following applies: HEK293T RXRa-UAS-bla, beta-lactamase reporter, 18 h; 530 nm emission.
Assay [6] addresses Retinoic acid receptor RXR-alpha (Homo sapiens) (UniProt P19793). The assay is described as above. The note with it: HEK293T RXRa-UAS-bla, beta-lactamase reporter, 18 h; series mostly up to 76.7 µM.
For assay [7], the target named is Thyroid hormone receptor beta (Homo sapiens) (UniProt P10828). Description: qHTS assay for small molecule agonists of thyroid hormone receptor beta signaling (AID 588545). The note with it: TR-UAS-bla GripTite HEK 293, beta-lactamase ratio, agonist mode, 18 h, percent of T3 response, DMSO as zero; series mostly up to 76.7 µM. The method, boiled down: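 In this cell-based screen, titrated compounds act on HEK 293 cells held in medium with 2% charcoal/dextran FBS, NEAA and pyruvate for 18 hrs at 37 C. Responses are expressed relative to T3 (10 nM) as 100% and basal DMSO as 0%.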

A short description of assay [8]: qHTS assay for small molecule antagonists of retinoid X receptor alpha signaling (AID 588546; active = well fitted inhibition curve with a large enough effect in the signal ratio, with a control signal flat, not every such curve was filed as active; the % refers to the signal ratio;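 also: cells stimulated with 9-cis-retinoic acid as agonist; % is scaled to controls: 0 for no effect and ±100 for the full control effect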). The following applies: HEK293T RXRa-UAS-bla, beta-lactamase ratio, antagonist mode; measured here: W530 green channel, cytotoxicity proxy. In short, it runs like this:
(§1)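 Beta-lactamase reporter inhibition, read as CCF4 fluorescence ratio (ex 405, em 460/530 nm) after 2 h at RT. HEK293T UAS-bla cells, 2500/well, were stimulated with 9-cis-RA at 500 or 100 nM final alongside test compound for 18 h at 37 C.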

Assay [9] concerns the target Retinoic acid receptor RXR-alpha (Homo sapiens) (UniProt P19793). The assay is described as above. The note with it: HEK293T RXRa-UAS-bla, beta-lactamase ratio, antagonist mode. In short, it runs like this: as §1
The target of assay [10] is Thyroid hormone receptor beta (Homo sapiens) (UniProt P10828). Description: qHTS assay for small molecule antagonists of thyroid hormone receptor beta signaling (AID 588547; active = well fitted inhibition curve with a large enough effect in the signal ratio, with a control signal flat, not every such curve was filed as active; the % refers to the signal ratio;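 also: cells stimulated with 0.4 nM T3 agonist during compound exposure; % is scaled to controls: 0 for no effect and ±100 for the full control effect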). The note with it: TR-UAS-bla HEK293, beta-lactamase ratio, antagonist mode, 18 h. In short, it runs like this:
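Inhibition of T3-driven (0.4nM final) beta-lactamase reporter activity was measured over 0.59 nM to 92 uM compound after 18 h at 37 C. The cells were GripTite HEK293 TR-UAS-bla in charcoal/dextran-stripped serum, with CCF4 ratio read-out and IC50 from Hill fits.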

For assay [11], the target named is Glucocorticoid receptor (Homo sapiens) (UniProt P04150). Description: qHTS assay for small molecule agonists of glucocorticoid receptor signaling (AID 588532; active = well fitted curve in the direction sought with a large enough effect in the signal ratio, with a control signal flat; the % refers to the signal ratio;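 also: 100% = dexamethasone at 0.1 µM and 0% = DMSO only wells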). The following applies: HeLa MMTV-bla, beta-lactamase ratio, agonist, 18 h; stronger effect = higher value; percent of dexamethasone control, DMSO zero. The method, boiled down: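 Quantitative HTS using CellSensor MMTV-bla HeLa cells in charcoal/dextran-treated serum; compounds tested up to 92 uM. After 18 h at 37 C, CCF4 dye reported reporter induction.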

The target of assay [12] is Peroxisome proliferator-activated receptor delta (Homo sapiens) (UniProt Q03181). Description: qHTS assay for small molecule agonists of peroxisome proliferator-activated receptor delta signaling (AID 588534).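 Also: 0% = DMSO basal wells and 100% = positive control agonist at 10 µM.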 The following applies: HEK293T PPARdelta-UAS-bla, beta-lactamase ratio, 18 h; series mostly up to 76.7 µM. The method, boiled down:
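EC50 and efficacy values derive from Hill fits of a concentration series in a beta-lactamase reporter cell assay. Exposure is 18 hrs at 37 C, with CCF4 fluorescence as the readout.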

Assay [13] can be described thus: qHTS assay for small molecule antagonists of peroxisome proliferator-activated receptor delta signaling (AID 588535; active = well fitted inhibition curve with a large enough effect in the signal ratio, with a control signal flat, not every such curve was filed as active; the % refers to the signal ratio;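 as to max response: cells co-treated with a PPAR-delta agonist as stimulator during compound exposure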). The following applies: HEK293T PPARd-UAS-bla, beta-lactamase FRET ratio, 18 h; 460 nm channel. The method, boiled down: (§2)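 Antagonist-mode qHTS using GeneBLAzer PPAR-delta-UAS-bla HEK293T cells; compound exposure 18 hrs at 37 C over a titration. Ratiometric CCF4 fluorescence at 460/530 nm; concentration-response points fitted to the Hill equation.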

Assay [14] addresses Peroxisome proliferator-activated receptor delta (Homo sapiens) (UniProt Q03181). Described as above. The note with it: HEK293T PPARd-UAS-bla, beta-lactamase FRET ratio, 18 h; series mostly up to 76.7 µM. In short, it runs like this:
as §2

Assay [15] has as its target Voltage-gated inwardly rectifying potassium channel KCNH2 (Homo sapiens) (UniProt Q12809). Description: qHTS Assay for Small Molecule Inhibitors of the Human hERG Channel Activity (AID 588834; active = well fitted inhibition curve with a large enough effect;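 also: lower thallium flux fluorescence means stronger hERG block; nearly all actives have a fitted effect of over 50% in size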; also: potency is read from the fitted curve at half-maximal effect). The following applies: U2OS BacMam hERG, FluxOR thallium flux fluorescence; series mostly up to 46.1 µM. In short, it runs like this: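 Thallium serves as surrogate for K+ influx through BacMam-delivered hERG in U2OS cells. Compounds are added for about 10 minutes after dye loading; stimulation buffer then starts flux, monitored kinetically on FDSS.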

Retinoic acid receptor RXR-alpha (Homo sapiens), sequence (P19793 whole entry, looked up): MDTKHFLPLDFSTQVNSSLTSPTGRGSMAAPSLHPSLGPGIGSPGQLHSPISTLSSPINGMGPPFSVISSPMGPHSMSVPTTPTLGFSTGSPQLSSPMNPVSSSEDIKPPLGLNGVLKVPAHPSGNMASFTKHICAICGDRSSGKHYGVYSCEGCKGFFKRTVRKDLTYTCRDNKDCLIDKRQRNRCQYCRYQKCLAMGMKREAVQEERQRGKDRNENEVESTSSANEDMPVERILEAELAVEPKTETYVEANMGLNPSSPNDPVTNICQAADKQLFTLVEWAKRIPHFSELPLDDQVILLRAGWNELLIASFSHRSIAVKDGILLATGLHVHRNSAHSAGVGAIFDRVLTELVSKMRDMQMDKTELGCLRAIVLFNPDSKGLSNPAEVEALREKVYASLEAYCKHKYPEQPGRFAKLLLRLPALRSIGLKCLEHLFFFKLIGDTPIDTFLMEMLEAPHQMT
Peroxisome proliferator-activated receptor gamma (Homo sapiens), sequence (P37231 whole entry, looked up): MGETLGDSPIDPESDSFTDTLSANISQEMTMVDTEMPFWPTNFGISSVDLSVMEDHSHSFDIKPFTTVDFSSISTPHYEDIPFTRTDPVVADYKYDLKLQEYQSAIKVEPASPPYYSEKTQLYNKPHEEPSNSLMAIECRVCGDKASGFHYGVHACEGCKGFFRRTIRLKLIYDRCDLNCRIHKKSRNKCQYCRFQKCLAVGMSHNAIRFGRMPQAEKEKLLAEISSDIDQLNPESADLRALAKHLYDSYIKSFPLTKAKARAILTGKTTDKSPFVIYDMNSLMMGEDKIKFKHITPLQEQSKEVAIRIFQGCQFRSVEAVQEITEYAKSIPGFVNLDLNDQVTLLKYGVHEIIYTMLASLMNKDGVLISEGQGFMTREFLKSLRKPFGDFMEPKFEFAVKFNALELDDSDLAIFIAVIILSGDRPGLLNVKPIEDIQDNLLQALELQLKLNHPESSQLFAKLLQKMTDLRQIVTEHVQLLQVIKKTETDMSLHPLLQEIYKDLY
Vitamin D3 receptor (Homo sapiens), sequence (P11473 whole entry, looked up): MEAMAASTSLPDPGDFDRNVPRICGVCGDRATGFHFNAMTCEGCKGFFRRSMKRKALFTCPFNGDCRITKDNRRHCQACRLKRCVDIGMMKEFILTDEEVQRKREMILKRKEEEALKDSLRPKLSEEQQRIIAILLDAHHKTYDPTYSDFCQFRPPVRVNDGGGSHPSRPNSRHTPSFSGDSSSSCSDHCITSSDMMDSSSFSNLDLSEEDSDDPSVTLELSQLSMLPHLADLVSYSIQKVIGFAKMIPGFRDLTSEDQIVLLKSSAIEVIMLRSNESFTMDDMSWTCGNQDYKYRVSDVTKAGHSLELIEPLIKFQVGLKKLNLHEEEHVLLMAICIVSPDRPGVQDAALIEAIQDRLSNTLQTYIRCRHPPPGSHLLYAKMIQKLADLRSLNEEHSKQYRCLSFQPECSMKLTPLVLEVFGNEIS
Peroxisome proliferator-activated receptor delta (Homo sapiens), sequence (Q03181 whole entry, looked up): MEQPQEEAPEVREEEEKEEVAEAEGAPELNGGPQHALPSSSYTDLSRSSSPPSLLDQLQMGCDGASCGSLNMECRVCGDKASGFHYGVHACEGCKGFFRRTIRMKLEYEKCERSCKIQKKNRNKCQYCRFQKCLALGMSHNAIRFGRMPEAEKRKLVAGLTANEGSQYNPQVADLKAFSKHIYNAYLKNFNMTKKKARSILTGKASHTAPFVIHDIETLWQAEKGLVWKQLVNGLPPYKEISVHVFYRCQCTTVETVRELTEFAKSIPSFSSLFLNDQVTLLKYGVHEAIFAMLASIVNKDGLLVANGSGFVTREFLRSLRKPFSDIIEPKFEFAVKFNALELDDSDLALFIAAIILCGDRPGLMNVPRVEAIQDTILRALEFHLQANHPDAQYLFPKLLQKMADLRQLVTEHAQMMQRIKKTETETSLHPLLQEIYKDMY
Voltage-gated inwardly rectifying potassium channel KCNH2 (Homo sapiens), sequence (Q12809 whole entry, looked up): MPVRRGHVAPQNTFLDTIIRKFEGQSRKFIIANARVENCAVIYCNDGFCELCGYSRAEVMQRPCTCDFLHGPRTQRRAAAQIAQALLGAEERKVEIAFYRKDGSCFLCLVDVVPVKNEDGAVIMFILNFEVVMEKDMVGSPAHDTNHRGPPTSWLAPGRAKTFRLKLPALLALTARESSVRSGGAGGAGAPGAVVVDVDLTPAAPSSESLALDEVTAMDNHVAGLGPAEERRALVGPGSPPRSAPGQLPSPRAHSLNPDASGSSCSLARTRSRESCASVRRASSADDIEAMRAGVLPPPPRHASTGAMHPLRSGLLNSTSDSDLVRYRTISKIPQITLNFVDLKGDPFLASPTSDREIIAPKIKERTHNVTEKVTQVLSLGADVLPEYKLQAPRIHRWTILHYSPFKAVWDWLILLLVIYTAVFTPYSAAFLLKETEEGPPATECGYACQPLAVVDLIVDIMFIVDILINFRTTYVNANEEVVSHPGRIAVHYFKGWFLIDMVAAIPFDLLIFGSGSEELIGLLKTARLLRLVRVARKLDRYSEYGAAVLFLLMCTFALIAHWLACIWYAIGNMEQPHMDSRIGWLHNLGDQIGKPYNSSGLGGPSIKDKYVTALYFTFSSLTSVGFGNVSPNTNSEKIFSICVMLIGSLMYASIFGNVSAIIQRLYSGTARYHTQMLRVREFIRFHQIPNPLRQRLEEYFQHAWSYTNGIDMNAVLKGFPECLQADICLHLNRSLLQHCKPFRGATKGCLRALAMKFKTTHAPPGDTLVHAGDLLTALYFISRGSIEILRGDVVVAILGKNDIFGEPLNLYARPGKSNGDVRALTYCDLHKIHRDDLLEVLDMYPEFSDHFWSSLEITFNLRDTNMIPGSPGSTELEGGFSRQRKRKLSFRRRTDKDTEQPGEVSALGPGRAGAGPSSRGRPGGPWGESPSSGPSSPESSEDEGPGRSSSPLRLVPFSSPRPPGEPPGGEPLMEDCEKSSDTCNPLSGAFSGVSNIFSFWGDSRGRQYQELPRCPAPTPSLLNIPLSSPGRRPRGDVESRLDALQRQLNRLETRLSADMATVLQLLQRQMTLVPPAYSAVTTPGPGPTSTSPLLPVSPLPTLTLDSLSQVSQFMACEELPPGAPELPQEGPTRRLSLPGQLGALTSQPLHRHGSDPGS
Thyroid hormone receptor beta (Homo sapiens), sequence (P10828 whole entry, looked up): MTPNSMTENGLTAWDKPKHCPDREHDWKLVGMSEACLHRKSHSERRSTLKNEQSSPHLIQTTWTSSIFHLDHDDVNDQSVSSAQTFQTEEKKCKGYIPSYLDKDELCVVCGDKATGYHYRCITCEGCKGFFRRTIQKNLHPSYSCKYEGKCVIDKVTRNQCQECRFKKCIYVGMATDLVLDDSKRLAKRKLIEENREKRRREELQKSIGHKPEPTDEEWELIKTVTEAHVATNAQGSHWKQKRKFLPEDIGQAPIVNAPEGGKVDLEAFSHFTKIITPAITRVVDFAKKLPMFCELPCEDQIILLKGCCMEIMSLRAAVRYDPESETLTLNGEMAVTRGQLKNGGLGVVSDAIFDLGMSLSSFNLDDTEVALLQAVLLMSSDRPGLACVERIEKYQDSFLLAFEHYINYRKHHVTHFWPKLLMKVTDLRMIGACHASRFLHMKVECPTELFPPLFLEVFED
Glucocorticoid receptor (Homo sapiens), sequence (P04150 whole entry, looked up): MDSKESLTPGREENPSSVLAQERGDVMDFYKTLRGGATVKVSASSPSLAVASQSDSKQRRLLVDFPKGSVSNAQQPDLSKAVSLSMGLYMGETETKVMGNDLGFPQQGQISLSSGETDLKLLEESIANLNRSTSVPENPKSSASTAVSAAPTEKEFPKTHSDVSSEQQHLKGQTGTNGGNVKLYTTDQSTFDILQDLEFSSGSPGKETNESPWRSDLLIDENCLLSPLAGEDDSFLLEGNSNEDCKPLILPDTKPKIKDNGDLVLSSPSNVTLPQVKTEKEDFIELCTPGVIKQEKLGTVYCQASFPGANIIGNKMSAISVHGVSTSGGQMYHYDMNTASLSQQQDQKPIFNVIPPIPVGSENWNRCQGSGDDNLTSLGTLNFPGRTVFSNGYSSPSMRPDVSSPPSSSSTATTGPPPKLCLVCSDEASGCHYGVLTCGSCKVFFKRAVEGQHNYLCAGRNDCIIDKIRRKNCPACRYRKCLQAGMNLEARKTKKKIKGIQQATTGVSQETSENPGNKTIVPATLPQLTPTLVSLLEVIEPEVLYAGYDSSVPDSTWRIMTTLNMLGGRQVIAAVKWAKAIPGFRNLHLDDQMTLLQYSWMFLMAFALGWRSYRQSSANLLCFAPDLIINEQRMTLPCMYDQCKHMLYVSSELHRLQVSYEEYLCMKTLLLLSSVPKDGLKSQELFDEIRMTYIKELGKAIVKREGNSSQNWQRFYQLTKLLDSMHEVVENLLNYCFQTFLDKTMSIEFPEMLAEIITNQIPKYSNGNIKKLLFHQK

On to `O=S(=O)(O)C(F)(F)C(F)(F)C(F)(F)C(F)(F)C(F)(F)C(F)(F)C(F)(F)C(F)(F)F`, for which the result in assay [1], in assay [4] and in assay [7] was inactive. In addition, the Potency entry in [2], in assay [3] and in assay [6] was “inactive” in each case. For the same compound, the max response in [5] is -11.4% and -1.61%; in assay [8], -5.97% and -3.14%; in assay [9], -2.01% (inactive) and 4.02% (inactive). For the same compound, the activity change % (negative = inhibition) in assay [10] was -0.756% (inactive).
As for `CCCCCCCCc1ccc(O)cc1`, the activation in [11] is 0.354% (inactive) and -8.06% (inactive). Also, the outcome in [12], in assay [1], in assay [4] and in [7] was inactive. Moreover, the max response was -43.1% and -32.6% in assay [13]; -5.76% and -13.1% in assay [5]; -5.97% in [8]; -17.2% (inactive) in assay [9]. Also, the Potency entry in [14], in assay [2], in assay [3], in assay [6] and in assay [15] was “inactive” in each case.
As to `CCCN(CCC)C1CCc2ccc(O)cc2C1` (centres undefined), the Potency in [15] is 2.24 µM (active).
Consider `CNCCc1ccc(O)c(O)c1`, for which the Potency entry in assay [15] was “inactive”.
On to `C[C@@H]1O[C@H](C[N+](C)(C)C)C[C@H]1O`, for which, in [15], the Potency result is “inactive”.
Same read-out and setting: then `CC[C@@H]1C(=O)OC[C@@H]1Cc1cncn1C`, with “inactive”.
Still for that read-out and setting: with `O=C1C(I)=CC(=C(c2cc(I)c(O)c(I)c2)c2ccccc2C(=O)O)C=C1I` the entry was “inactive”; with `CC(C)Oc1cccnc1N(C)C1CCN(Cc2ccccc2)CC1`, 6.31 µM (active).
Regarding `Cc1c(C(=O)c2cccc3ccccc23)c2cccc3c2n1[C@H](CN1CCOCC1)CO3`, the Potency in [15] was 6.31 µM (active).
On the same count and under the same terms, then `NC(=NCCC[C@H](N)C(=O)O)N[N+](=O)[O-]`, with “inactive”; and `COc1ccc2c(c[n+](C)c3c4cc5c(cc4ccc23)OCO5)c1OC`, with “inactive”.
On to `NCCc1c[nH]c2ccc(O)cc12`, for which the Potency result in assay [15] is “inactive”.
With `NCCc1c[nH]c2ccccc12`, the Potency entry in assay [15] was “inactive”.
As for `COc1cc(C(O)CN)ccc1O` (centres undefined), the Potency entry in assay [15] was “inactive”.
Same read-out and setting: then `NC1CC1c1ccccc1` (centres undefined), with “inactive”.
Still for that read-out and setting: with `CC[C@@]1(O)C(=O)OCc2c1cc1n(c2=O)Cc2cc3ccccc3nc2-1` the entry was “inactive”; with `CN[C@@H](C)[C@H](O)c1ccccc1`, “inactive”.
